Compounds with a hit are over-represented: about 1.1% of the library has one in this group of screens.
OPRM1-OPRD1 inv = inverse agonists of MOR-DOR heterodimerization, primary screen, cell-based, luminescence; Mu-type opioid receptor (Homo sapiens) + Delta-type opioid receptor (Homo sapiens), …; cell-based MOR-DOR heterodimer luminescence, inverse agonism; inhibition, % at 9.3 µM; hit rate 0.21% among 340,000; AID 504357, 2011; in the data active = inhibition above about 22%, passing the limit was not always enough;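 note: 0% = cells with DMSO and 100% = wells without cells with DMSO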
Target sequence (P35372 whole entry, looked up): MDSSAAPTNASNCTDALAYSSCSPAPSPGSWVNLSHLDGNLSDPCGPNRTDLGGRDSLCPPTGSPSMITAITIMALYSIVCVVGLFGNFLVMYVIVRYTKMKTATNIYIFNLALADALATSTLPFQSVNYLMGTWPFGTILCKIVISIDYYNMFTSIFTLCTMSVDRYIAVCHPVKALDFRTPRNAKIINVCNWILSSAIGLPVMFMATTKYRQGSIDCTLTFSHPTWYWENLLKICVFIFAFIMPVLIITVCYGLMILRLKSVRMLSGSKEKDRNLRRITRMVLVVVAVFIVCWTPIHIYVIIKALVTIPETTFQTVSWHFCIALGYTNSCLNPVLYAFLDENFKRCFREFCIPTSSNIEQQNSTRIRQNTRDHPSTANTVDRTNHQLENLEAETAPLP
Target sequence (P41143 whole entry, looked up): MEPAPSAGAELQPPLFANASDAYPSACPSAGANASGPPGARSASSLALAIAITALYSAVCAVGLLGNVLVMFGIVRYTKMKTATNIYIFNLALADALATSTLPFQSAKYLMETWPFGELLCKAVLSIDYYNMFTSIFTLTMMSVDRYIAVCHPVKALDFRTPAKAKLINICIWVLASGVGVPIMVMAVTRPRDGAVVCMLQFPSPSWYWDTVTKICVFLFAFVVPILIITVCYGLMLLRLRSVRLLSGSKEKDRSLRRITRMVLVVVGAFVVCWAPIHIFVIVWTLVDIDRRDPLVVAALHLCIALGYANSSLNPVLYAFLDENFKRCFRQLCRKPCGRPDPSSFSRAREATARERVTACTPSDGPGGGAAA
HTR5A inv ctr = HTR5A inverse agonists in luminescence cell assay, primary screen, counter-screen for OPRM1-OPRD1 heterodimer inverse agonist project, full-deck HTS | HTR5A cell line, inverse agonism | inhibition, % at 9.3 µM | hit rate 0.083% among 340,000 | 5-hydroxytryptamine receptor 5A (Homo sapiens), P47898; in the data active = inhibition mostly above about 23%, no sharp cut-off; inactive = mostly below about 18%;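 note: 0% = cells with DMSO and 100% = no-cell wells with DMSO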
HTR5A ag = HTR5A agonists in luminescence cell assay, primary screen, counter-screen for OPRM1-OPRD1 heterodimer agonist project, full-deck HTS; activation, % at 9.3 µM; 5-hydroxytryptamine receptor 5A (Homo sapiens), P47898; hit rate 0.61% among 340,000; cell-based; in the data active = activation mostly above about 9.5%, no sharp cut-off; inactive = mostly below about 7.6%;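 note: 0% = cells with vehicle only and 100% = reference agonist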
MOR-DOR ag-1 = agonists of OPRM1-OPRD1 heterodimerization, primary screen, cell-based, luminescence; cells; Mu-type opioid receptor (Homo sapiens) + Delta-type opioid receptor (Homo sapiens), …; AID 504326, 2011; hit rate 0.3% among 340,000; activation, % at 9.3 µM;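 note: 0% = vehicle-treated cells and 100% = reference agonist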
MOR-DOR ag-2 = OPRM1-OPRD1 heterodimerization promoters, counter-screen for HTR5A agonist project, cell-based, luminescence; activation, % at 9.3 µM; U2OS counter-screen cells, complementation luminescence, 3 h; shares compounds with HTR5A ag; hit rate 13% among 800; AID 504913, 2011
HTR5A ag confirm = HTR5A agonists, retest of hits, confirmation, cell-based, luminescence. shares compounds with HTR5A ag. HTR5A agonist cell assay. hit rate 17% among 800. AID 504915, 2011. activation, % at 9.3 µM; in the data active = activation above about 17%;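 note: 0% = cells with vehicle only and 100% = full reference agonist response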
Starred values were filed as active, the others as inactive; nt = no result given; ! = not active in a repeat. Cut-off read from the data, not from the text of the source, unless noted: active = activation above about 18%; inactive = the rest.

SMILES	OPRM1-OPRD1 inv	HTR5A inv ctr	HTR5A ag	MOR-DOR ag-1	MOR-DOR ag-2	HTR5A ag confirm
CN1C(=O)c2cccc3c(S(=O)(=O)Nc4ccccn4)ccc1c23	9.1	-2.3	0.9	-1.8	nt	nt
CCc1ccc(NC(=O)Cn2nc(C(F)(F)F)c3c2CCC3)cc1	-66.7	-30.8	19.7*	10.7	7.7	7.3
N#CC(=C1C=CC(=NO)C(Cl)=C1)c1ccc(Cl)cc1	8.7	-0.7	0.2	-2.0	nt	nt
CCC(=NNC(=O)c1ccc2c(c1)nc(C)n2CC)c1cc(F)ccc1O	15.1	-70.6	18.4*	-3.5	-0.1	-0.3
CC(=O)N1N=C(c2cccnc2)OC1c1ccc(C(C)C)cc1 (stereo not drawn)	6.4	-2.0	0.7	-0.9	nt	nt
CN1C[C@H](C(=O)NC2(C)OC3(O)[C@@H]4CCCN4C(=O)[C@H](Cc4ccccc4)N3C2=O)CC2c3cccc4[nH]cc(c34)C[C@H]21 (stereo partly drawn)	-9.5	-115.2	32.2*	1.8	5.1	63.4*
O=C1C(C=NCCCN2CCCC2=O)=C(O)c2ccccc21	3.9	-6.9	17.5*	-0.8	28.3*	12.5
COc1ccc(NC(=O)c2sc(NC(=O)COc3ccccc3)nc2C)cc1	7.5	-36.6	-0.2	-1.3	nt	nt
CCc1ccc(Nc2nnc(SCC(=O)NC(=O)c3cccn3C)s2)cc1	-66.2	-34.9	14.6*	13.4	-0.3	-0.7
CC(C)=C1SC(N2CCN(c3cccc(Cl)c3)CC2)=NC1=O	-2.9	48.6	14.3*	0.6	34.6*	-1.5
O=C(c1ccc(Cn2c(=O)[nH]c3ccccc3c2=O)cc1)N1CCN(c2ccccc2)CC1	-32.2	-3.9	15.0*	5.9	0.9	8.5
CCOC(=O)N1CCc2c(sc(NC(=O)C3COc4ccccc4O3)c2C(N)=O)C1 (stereo not drawn)	-3.4	-95.3	44.4*	0.7	1.6	59.6*
Cc1ccc(-n2c(SCC(N)=O)nc3c([nH]c4ccccc43)c2=O)cc1	15.4	4.1	-1.6	-2.8	nt	nt
COc1ccc(C(CNCC(O)COc2c(C)ccc(C)c2C)N(C)C)cc1 (stereo not drawn)	-42.0	2.5	-0.6	8.9	nt	nt
CCN(CC)S(=O)(=O)c1cccc(C(=O)N[C@H](C(=O)NNC(=O)c2ccccc2)C(C)C)c1	11.5	10.6	0.6	-2.2	nt	nt
COc1ccc(C(=O)Cc2ccc(OC)c(OC)c2)c(OC)c1	-17.1	-44.0	18.9*	2.9	4.3	4.8
COc1ccc(CSCC(=O)N/N=C/c2ccccc2OCc2ccccc2)cc1	-4.7	-57.5	21.9*	0.8	0.9	1.4
Cc1noc(C)c1C(=O)OCC(=O)Nc1ccccc1C(=O)NC(C)c1ccccc1 (stereo not drawn)	-7.2	-6.4	16.8*	1.4	0.5	0.5
COc1ccc(OC)c(NC(=O)CSc2nc3nc(C)cc(C)n3n2)c1	8.8	-41.0	16.6*	-2.0	0.3	-2.9
Cc1cccc(NC(=O)c2cc(-c3cc(C)c(C)cc3O)n[nH]2)c1	-19.3	7.4	-2.0	4.0	nt	nt
CCc1nc2oc3ccccc3c(=O)c2c(=O)n1-c1ccccc1	20.7	-3.5	14.4*	-4.1	-2.1	-3.3
Cc1ccc(C)c(NC(=O)C(Sc2nc3ccc(C)cc3[nH]2)c2ccccc2)c1 (stereo not drawn)	-23.1	8.2	1.0	4.6	nt	nt
O=C(O)C1CCCCC1C(=O)NCCc1c[nH]c2ccccc12 (stereo not drawn)	8.0	-212.9	44.8*	-1.7	2.6	6.5
Cc1ccc(C)n1-c1cc(S(=O)(=O)N2CCOCC2)ccc1N1CCCC1	-6.0	7.6	-0.8	1.1	nt	nt
CCCCCCCCCC[n+]1cccc2c3ccccc3ccc21	2.1	4.7	21.6*	-0.4	3.8	5.5
SMILES	OPRM1-OPRD1 inv	HTR5A inv ctr	HTR5A ag	MOR-DOR ag-1	MOR-DOR ag-2	HTR5A ag confirm
COC(=O)CCCC1=CC2=C(c3ccccc3)C(=O)C(C)(OC(=O)C3CCCC3)C(=O)C2=CN1CCc1c[nH]c2ccccc12 (stereo not drawn)	-6.4	-12.1	14.7*	1.2	1.8	8.2
O=C1CC(c2ccc(F)cc2)Cc2nc(N3CCOCC3)ncc21 (stereo not drawn)	10.8	4.6	1.0	-2.6	nt	nt
COc1ccc(C)c2sc(N(CCN(C)C)C(=O)/C=C/c3cccs3)nc12	-36.5	-65.6	16.2*	6.9	9.6	18.1*
O=C1C(Cl)=C(N2CCOCC2)C(=O)N1c1cccc(C(F)(F)F)c1	-2.2	-9.7	14.5*	0.4	1.9	5.9
CC(C)c1ccc(S(=O)(=O)N2CCN(C(=O)CN3C(=O)c4ccccc4C3=O)CC2)cc1	9.4	-8.4	2.4	-1.8	nt	nt
CC(=O)N1CCc2c(sc(NC(=O)C3CC3)c2-c2nc3ccccc3s2)C1	10.9	-47.1	16.1*	-1.9	2.3	0.6
NNc1nc(-c2ccccc2)c2cc(Br)ccc2n1	20.4	4.1	-1.1	-4.6	nt	nt
O=C(COc1ccc([N+](=O)[O-])cc1)Nc1nc(-c2ccccn2)cs1	8.4	6.1	-2.3	-1.6	nt	nt
COc1ccc(CNC(=O)C(c2ccncc2)N(C(=O)Cc2cccs2)c2ccccc2)cc1 (stereo not drawn)	4.6	-21.0	0.1	-1.0	nt	nt
COc1ccc(F)cc1S(=O)(=O)N1CCC2(CC1)OCCN2S(=O)(=O)c1ccccc1	12.4	12.5	6.5	-2.3	nt	nt
Cc1ccc2nc(-c3ccccc3O)c(Nc3ccc4c(c3)OCCO4)n2c1	0.5	-54.5	20.4*	-0.1	3.9	37.0*
CCN(CC)C(=O)c1ccc(S(=O)(=O)N2CCC(c3nc4ccccc4s3)CC2)cc1	-15.0	-55.2	21.0*	2.4	5.2	4.0
Oc1ccc(C2CNCCc3c2cc(O)c(O)c3Cl)cc1 (stereo not drawn)	-1.6	9.1	32.3*!	0.3	1.7	56.0*
COC(=O)CSc1nnc(NC(=O)C2CC(=O)N(c3ccc(F)cc3)C2)s1 (stereo not drawn)	17.0	-13.9	2.0	-3.2	nt	nt
COc1ccc(CNC(=S)Nc2ccc3nc(N4CCN(C)CC4)cc(C)c3c2)cc1	6.7	-15.6	5.4	-1.2	nt	nt
Oc1ccc(CNc2ccc(F)cc2)c2cccnc12	-98.8	-62.9	23.4*	16.2	6.2	3.7
Cc1cc(C)c(S(=O)(=O)Nc2ccc(-c3cn4ccccc4n3)cc2)c(C)c1	-16.5	-18.5	14.3*	3.7	0.7	39.9*
Cc1cc(C(F)F)nn1CC(=O)N1CCSCC1	10.3	5.7	16.0*	-2.0	1.2	0.4
COc1ccc(Nc2nc(Cl)nc(NCCO)n2)cc1	14.1	-15.2	-0.7	-3.1	nt	nt
CCCc1c(C(=O)Nc2ccc(C(F)(F)F)cc2)cnn1-c1ccccc1	-25.9	-3.0	0.5	5.3	nt	nt
